SMILES strings stand for the structures. Inconclusive results are not listed. Calls of active or inactive are those of the source. How the source made its calls: active means hit-call score of the fitted dose curve at least 0.9, where 1 is the maximum; inconclusive means response in the unintended direction; inactive means score below 0.9.

The assay in a line: ATG_XTT_Cytotoxicity: Cytotoxicity Assessment in the Attagene TRANS-FACTORIAL HepG2 Assay (AID 2283584). In short, it runs like this: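 Transfect HepG2 with GAL4-UAS reporter units, dose compound, incubate 24 h, then measure viable cell number by XTT. Fit concentration response against DMSO baseline.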
`CC(C)(CO)COC(=O)C(C)(C)CO`: the molecule was classed as inactive.

For the molecule `CC(Cl)COP(=O)(OCC(C)Cl)OCC(C)Cl` (stereo not given), the molecule was called inactive.

As to `C[Si](C)(C)N[Si](C)(C)C`, the call was inactive.

As for `CC1=CCC(C(C)C)C=C1` (stereo not given), the molecule was called inactive.

For `C=CC(C)(CCC=C(C)C)OC(=O)C=Cc1ccccc1` (stereo not given), the molecule was classed as inactive.

`CN(C)c1ccc2nc3ccc(=[N+](C)C)cc-3sc2c1`: the result was inactive.

Consider `COCC(=O)O`, for which the outcome was inactive.

`CC1(C)[C@@H]2CC[C@@]1(C)C(=O)C2`: the molecule was classed as inactive.

As to `CC1C(C)(C)C2=C(C(=O)CCC2)C1(C)C` (stereo not given), the call was inactive.

`CCCCCCCCCCCCCCCCCCOS(=O)(=O)O`: the result was inactive.

Regarding `C=C1C[C@H]2[C@@H]3C=C(C)C4=CC(=O)CC[C@]4(C)[C@H]3CC[C@]2(C)[C@@]1(OC(C)=O)C(C)=O`, the result was inactive.

Consider `CCOC(=O)c1ccc(C)cc1`, for which the molecule was classed as inactive.

Consider `CC(=O)CC(=O)Nc1ccccc1C`, for which the result was inactive.

In the case of `CC(=O)OC1CCCCC1C(C)(C)C` (stereo not given), the call was inactive.

For `C=C(C)C(=O)OCC(O)COc1ccc(C(C)(C)c2ccc(OCC(O)COC(=O)C(=C)C)cc2)cc1` (stereo not given), the molecule was called inactive.

With `C=CCCCCCCCCO`, the molecule was classed as inactive.

Take `CCCCCCOc1ccc(N)cc1`: the result was inactive.

`CCCCOC(=O)C(C)CC` (stereo not given): the molecule was called inactive.

In the case of `O=C1CCCCCCCCCCC1`, the call was inactive.

Turning to `Cc1noc(NS(=O)(=O)c2ccc(N)cc2)c1C`, the result was inactive.

Turning to `CCCCCCC=O`, the call was inactive.

`CCOC(=O)/C=C\C(=O)OCC`: the molecule was classed as inactive.

Take `C=CCNCC=C`: the molecule was called inactive.

In the case of `O=S(=O)(O)c1ccc(Nc2nc(Nc3ccc(C=Cc4ccc(Nc5nc(Nc6ccc(S(=O)(=O)O)cc6)nc(N(CCO)CCO)n5)cc4S(=O)(=O)O)c(S(=O)(=O)O)c3)nc(N(CCO)CCO)n2)cc1`, the result was inactive.

`CC/C=C\CCOC(=O)c1ccccc1O`: the result was inactive.

As for `CC(=O)OCCc1ccccc1`, the molecule was classed as inactive.

Turning to `C=C(C)C1CC=C(C)CC1` (stereo not given), the molecule was classed as inactive.

For the molecule `CCCC(CC)c1ccccc1` (stereo not given), the molecule was classed as inactive.

As to `Oc1ccccc1Cc1ccccc1O`, the outcome was inactive.

On to `CCCC/C=C/C=C\C=O`, for which the molecule was classed as inactive.

For the molecule `CCCCOCC(C)O` (stereo not given), the molecule was classed as inactive.

For the molecule `CCCCNS(=O)(=O)c1ccc(C)cc1`, the molecule was called inactive.

In the case of `Nc1ccc(C(=O)OCCCOC(=O)c2ccc(N)cc2)cc1`, the call was inactive.

As to `C=C(C)C(=O)OCCCCCCCCCCCC`, the molecule was called inactive.

For `c1ccc2cnccc2c1`, the molecule was classed as inactive.

As for `CCCCOCCOC(=O)COc1ccc(Cl)cc1Cl`, the call was inactive.

Regarding `CC(=O)OC(C)c1ccccc1` (stereo not given), the result was inactive.

For the molecule `CC(C)CCCCCOC(=O)CS`, the outcome was inactive.

With `CC1(C)CCC[C@]2(C)[C@H]3CC(=O)O[C@]3(C)CC[C@@H]12`, the molecule was called inactive.

In the case of `CCCCC(CC)COC(=O)/C=C/c1ccc(OC)cc1` (stereo not given), the outcome was inactive.
